# Results: PubChem BioAssay (EPA / NIEHS)
# The source made the active and inactive calls. The calls were made as follows: active = hit-call score of the fitted dose curve at least 0.9, where 1 is the maximum; inactive = score below 0.9.
# How the values were obtained:
# [1] = ATG_E_Box_CIS: Attagene CIS-FACTORIAL HepG2 Assay for human Enhancer Box (E-box) (AID 2282936); settings: HepG2 E-box cis-reporter transcription, actives raise or lower the signal
# Summary of the method: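 Endogenous transcription factor activity was sensed in human HepG2 liver cells through transfected cis-promoter reporter units. After 24 h of dosing, total RNA was reverse-transcribed and reporter cDNA resolved by capillary electrophoresis.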
# [2] = ATG_M_61_CIS: Attagene CIS-FACTORIAL HepG2 Assay for M61 Transcription Factor (Internal Marker) (AID 2282937); settings: HepG2 Attagene CIS-FACTORIAL M61 internal marker reporter; actives raise or lower the signal
# Summary of the method: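 Human liver HepG2, transient MRTU transfection (cis promoter elements), 24 h compound. Total RNA → oligo(dT) RT → PCR → FAM label → HpaI → CE. Internal background marker; bidirectional fitting, DMSO = baseline.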
# [3] = ATG_EGR_CIS: Attagene CIS-FACTORIAL HepG2 Assay for human Early Growth Response 1 (EGR1) (AID 2282938); settings: HepG2 Attagene CIS-FACTORIAL EGR reporter mRNA; actives raise or lower the signal
# Summary of the method: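 Transient transfection of human HepG2 with multiple cis-regulated reporter units, chemical exposure 24 h, total RNA isolated. Reverse transcription, PCR, fluorescent labelling and capillary electrophoresis quantify reporter transcripts; activity fitted bidirectionally against DMSO.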
# [4] = ATG_M_19_CIS: Attagene CIS-FACTORIAL HepG2 Assay for M19 Transcription Factor (Internal Marker) (AID 2282939); settings: HepG2 Attagene CIS-FACTORIAL M19 internal marker reporter; actives raise or lower the signal
# Summary of the method: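 Readout: fluorescent reporter-transcript fragments by capillary electrophoresis after RT-PCR. Human HepG2 liver cells carried transfected MRTU constructs reporting endogenous transcription-factor activity; exposure 24 h. Gain or loss of signal fitted relative to DMSO.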
# [5] = ATG_Ets_CIS: Attagene CIS-FACTORIAL HepG2 Assay for human Erythroblast Transformation Specific (ETS) (AID 2282941); settings: HepG2 ETS cis-reporter transcription, actives raise or lower the signal
# Summary of the method: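 Multiplexed reporter transcript profiling: HepG2, 24 h treatment, total RNA to cDNA, PCR, 6-FAM labelling, HpaI cut, capillary electrophoresis. Gain- or loss-of-signal fitted against DMSO.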
# [6] = target: Hepatocyte nuclear factor 3-beta (Homo sapiens) (UniProt Q9Y261); test: ATG_FoxA2_CIS: Attagene CIS-FACTORIAL HepG2 Assay for human Forkhead box A2 (FOXA2) (AID 2282942); settings: HepG2 cis-reporter transcription factor activity, 24 h; actives raise or lower the signal
# Hepatocyte nuclear factor 3-beta (Homo sapiens), sequence (Q9Y261 whole entry, looked up): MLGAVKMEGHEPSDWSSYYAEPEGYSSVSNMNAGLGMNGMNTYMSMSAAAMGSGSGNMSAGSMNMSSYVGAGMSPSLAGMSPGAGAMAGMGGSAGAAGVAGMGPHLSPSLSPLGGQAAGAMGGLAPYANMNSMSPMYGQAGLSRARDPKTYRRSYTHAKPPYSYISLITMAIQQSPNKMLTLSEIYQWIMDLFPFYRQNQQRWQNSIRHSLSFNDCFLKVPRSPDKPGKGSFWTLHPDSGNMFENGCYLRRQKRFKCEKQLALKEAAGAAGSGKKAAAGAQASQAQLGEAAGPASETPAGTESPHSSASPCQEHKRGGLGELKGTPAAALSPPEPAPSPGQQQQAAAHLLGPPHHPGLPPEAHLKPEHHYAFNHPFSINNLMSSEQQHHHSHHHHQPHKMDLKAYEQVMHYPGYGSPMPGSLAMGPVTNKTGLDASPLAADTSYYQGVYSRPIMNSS
# Summary of the method: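 Transient MRTU transfection of HepG2 liver cells; 24 h treatment; total RNA → oligo(dT) RT → PCR → FAM primer extension → HpaI cut → CE. Bidirectional fit vs DMSO.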
# [7] = ATG_FoxO_CIS: Attagene CIS-FACTORIAL HepG2 Assay for human Forkhead box O (FoxO) (AID 2282943); settings: HepG2 Attagene cis-reporter, FoxO element, mRNA; actives raise or lower the signal
# Summary of the method: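 24 h chemical exposure, HepG2 with transient cis-MRTU transfection. RNA extraction, oligo(dT) RT, reporter-specific PCR, primer-extension labelling, HpaI digestion, CE fragment analysis; bidirectional fit, DMSO baseline.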
# [8] = ATG_GATA_CIS: Attagene CIS-FACTORIAL HepG2 Assay for human GATA Binding Protein (AID 2282944); settings: HepG2 GATA cis-element reporter, Attagene multiplex mRNA; actives raise or lower the signal
# Summary of the method: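 Read-out: fluorescent reporter mRNA fragments resolved by capillary electrophoresis after RT-PCR. Human liver HepG2 cells carried transiently transfected cis-regulated reporter constructs; chemicals incubated 24 h; gain or loss of signal fitted relative to DMSO.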
# [9] = ATG_GLI_CIS: Attagene CIS-FACTORIAL HepG2 Assay for human Zinc Finger Protein GLI1 (AID 2282945); settings: HepG2, Attagene cis-factorial reporter mRNA, GLI element; actives raise or lower the signal
# Summary of the method: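 HepG2 cells transiently transfected with cis-promoter multiplexed reporter units report endogenous transcription factor activity. After 24 h chemical exposure, reporter mRNA was quantified by RT-PCR, 6-FAM labelling, HpaI digestion and capillary electrophoresis, with bidirectional fitting against DMSO.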
# [10] = ATG_ISRE_CIS: Attagene CIS-FACTORIAL HepG2 Assay for human Interferon Regulatory Factor 1 (IRF1) binding to an Interferon-Stimulated Response Element (ISRE) (AID 2282948); settings: HepG2 ISRE cis-reporter (Attagene), mRNA transcription readout; actives raise or lower the signal
# Summary of the method: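 Signal reflects induction or loss of ISRE-linked reporter mRNA in transiently transfected HepG2 cells after a 24 h treatment, detected by fluorescent RT-PCR fragments on capillary electrophoresis and normalised to DMSO.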
# [11] = ATG_M_32_CIS: Attagene CIS-FACTORIAL HepG2 Assay for M32 Transcription Factor (Internal Marker) (AID 2282949); settings: HepG2 Attagene cis-factorial M32 reporter, mRNA; actives raise or lower the signal;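 also: background control marker of the multiplexed CIS panel rather than a real target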
# Summary of the method: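 HepG2 human liver cells transiently transfected with cis-promoter-driven multiple reporter transcription units, dosed 24 h. Reporter mRNA quantified by RT-PCR, FAM-labelled primer extension, HpaI digest and capillary electrophoresis; bidirectional fit versus DMSO baseline.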
# [12] = target: Hypoxia-inducible factor 1-alpha (Homo sapiens) (UniProt Q16665); test: ATG_HIF1a_CIS: Attagene CIS-FACTORIAL HepG2 Assay for human Hypoxia Inducible Factor 1 (HIF1A) (AID 2282951); settings: HepG2 Attagene cis-factorial HIF1a reporter transcription; actives raise or lower the signal
# Hypoxia-inducible factor 1-alpha (Homo sapiens), sequence (Q16665 whole entry, looked up, the tested form may be a part): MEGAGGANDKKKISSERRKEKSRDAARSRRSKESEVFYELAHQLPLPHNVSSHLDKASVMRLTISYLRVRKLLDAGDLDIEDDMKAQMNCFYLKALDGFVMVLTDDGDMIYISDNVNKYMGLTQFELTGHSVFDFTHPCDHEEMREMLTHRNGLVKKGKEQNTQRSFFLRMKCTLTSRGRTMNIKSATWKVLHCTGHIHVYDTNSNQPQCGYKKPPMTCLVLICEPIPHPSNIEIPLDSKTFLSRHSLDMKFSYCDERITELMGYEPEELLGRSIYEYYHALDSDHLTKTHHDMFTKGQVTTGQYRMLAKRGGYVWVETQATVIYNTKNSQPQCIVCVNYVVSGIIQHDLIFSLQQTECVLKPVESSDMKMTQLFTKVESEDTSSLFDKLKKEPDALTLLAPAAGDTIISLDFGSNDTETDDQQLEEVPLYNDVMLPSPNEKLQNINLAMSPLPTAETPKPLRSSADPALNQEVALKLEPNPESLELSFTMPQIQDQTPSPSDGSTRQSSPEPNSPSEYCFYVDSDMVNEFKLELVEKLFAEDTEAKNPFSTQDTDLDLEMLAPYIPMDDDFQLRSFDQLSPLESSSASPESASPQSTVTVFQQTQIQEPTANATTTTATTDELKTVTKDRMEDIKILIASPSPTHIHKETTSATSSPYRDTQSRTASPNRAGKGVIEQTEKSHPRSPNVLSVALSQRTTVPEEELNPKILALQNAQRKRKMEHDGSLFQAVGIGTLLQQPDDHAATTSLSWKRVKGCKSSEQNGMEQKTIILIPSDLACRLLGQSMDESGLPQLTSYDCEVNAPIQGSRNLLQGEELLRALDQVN
# Summary of the method: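 Transient MRTU transfection of human HepG2 liver cells, 24 h compound treatment, then total RNA isolation, oligo(dT) reverse transcription, PCR amplification, fluorescent labelling and capillary electrophoresis of reporter fragments. Gain or loss relative to DMSO.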
# [13] = target: Hepatocyte nuclear factor 6 (Homo sapiens) (UniProt Q9UBC0); test: ATG_HNF6_CIS: Attagene CIS-FACTORIAL HepG2 Assay for human Hepatocyte Nuclear Factor 6 (HNF6) (AID 2282952); settings: HepG2 Attagene cis-factorial HNF6 reporter transcription; actives raise or lower the signal
# Hepatocyte nuclear factor 6 (Homo sapiens), sequence (Q9UBC0 whole entry, looked up, the tested form may be a part): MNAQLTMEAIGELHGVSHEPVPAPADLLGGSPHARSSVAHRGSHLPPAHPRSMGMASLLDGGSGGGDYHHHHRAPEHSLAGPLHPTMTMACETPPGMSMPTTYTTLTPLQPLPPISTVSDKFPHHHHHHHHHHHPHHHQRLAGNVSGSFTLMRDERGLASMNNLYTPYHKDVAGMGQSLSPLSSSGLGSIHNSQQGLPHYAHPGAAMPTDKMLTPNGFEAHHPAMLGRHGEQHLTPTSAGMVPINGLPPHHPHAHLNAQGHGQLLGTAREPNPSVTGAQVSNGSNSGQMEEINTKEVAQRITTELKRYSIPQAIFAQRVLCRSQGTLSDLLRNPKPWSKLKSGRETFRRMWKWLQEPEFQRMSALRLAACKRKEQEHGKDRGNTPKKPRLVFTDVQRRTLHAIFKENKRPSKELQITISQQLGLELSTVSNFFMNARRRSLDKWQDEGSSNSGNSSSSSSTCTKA
# Summary of the method: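 First, HepG2 cells were transfected with the multiplexed cis reporter library and dosed with chemical for 24 h. Next, RNA was reverse-transcribed, PCR-amplified and fluorescently labelled. Finally, HpaI-digested fragments were read by capillary electrophoresis.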
# [14] = target: Heat shock factor protein 1 (Homo sapiens) (UniProt Q00613); test: ATG_HSE_CIS: Attagene CIS-FACTORIAL HepG2 Assay for human Heat Shock Transcription Factor 1 (HSE) (AID 2282953); settings: HepG2 HSE cis-reporter, Attagene RNA transcription; actives raise or lower the signal
# Heat shock factor protein 1 (Homo sapiens), sequence (Q00613 whole entry, looked up, the tested form may be a part): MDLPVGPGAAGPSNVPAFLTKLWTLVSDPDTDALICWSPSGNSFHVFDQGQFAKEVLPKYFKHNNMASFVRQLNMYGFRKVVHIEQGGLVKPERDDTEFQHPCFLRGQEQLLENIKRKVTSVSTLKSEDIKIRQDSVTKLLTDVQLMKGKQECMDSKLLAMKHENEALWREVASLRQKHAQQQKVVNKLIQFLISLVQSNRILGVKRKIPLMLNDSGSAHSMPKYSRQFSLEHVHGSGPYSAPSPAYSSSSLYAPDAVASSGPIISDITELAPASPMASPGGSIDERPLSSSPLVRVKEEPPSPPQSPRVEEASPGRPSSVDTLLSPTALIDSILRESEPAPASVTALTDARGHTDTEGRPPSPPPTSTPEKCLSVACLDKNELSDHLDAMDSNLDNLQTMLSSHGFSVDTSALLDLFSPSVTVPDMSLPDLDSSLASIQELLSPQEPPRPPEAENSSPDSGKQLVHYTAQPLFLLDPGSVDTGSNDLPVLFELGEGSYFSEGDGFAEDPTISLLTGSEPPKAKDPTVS
# Summary of the method: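 Read-out: fluorescence of reporter-specific RT-PCR fragments separated by capillary electrophoresis. HepG2 carrying transfected cis-element reporter units; 24 h dosing; activity fitted in both directions relative to DMSO baseline.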
# [15] = ATG_MRE_CIS: Attagene CIS-FACTORIAL HepG2 Assay for human Metal Responsive Element (MRE) (AID 2282954); settings: HepG2 MRE cis-reporter transcription, Attagene multiplex; actives raise or lower the signal
# Summary of the method: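 Cells were transfected with cis-promoter reporter transcription units, then dosed for 24 h. RNA was reverse-transcribed, amplified, fluorescently labelled and resolved by capillary electrophoresis, and activity was fitted in both directions relative to DMSO.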
# [16] = ATG_GRE_CIS: Attagene CIS-FACTORIAL HepG2 Assay for human Glucocorticoid Response Elements (GRE) (AID 2282947); settings: HepG2 GRE cis-reporter, Attagene multiplex mRNA; actives raise or lower the signal
# Summary of the method: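 Cells (HepG2) bearing transfected cis-promoter reporter transcription units were treated with chemical for 24 hours. Reporter mRNA was measured via RT-PCR with capillary electrophoresis, and activity was fitted in both directions relative to DMSO.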
# [17] = ATG_PBREM_CIS: Attagene CIS-FACTORIAL HepG2 Assay for human Phenobarbital-responsive Enhancer Module (PBREM) (AID 2282955); settings: HepG2 PBREM cis-reporter, Attagene multiplexed transcription; actives raise or lower the signal
# Summary of the method: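 Endogenous transcription factors in human liver HepG2 cells drive a PBREM cis-element reporter, whose transcript level after 24 h treatment is quantified by RT-PCR with capillary electrophoresis; activity fitted in both directions against DMSO.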
# [18] = ATG_M_06_CIS: Attagene CIS-FACTORIAL HepG2 Assay for M06 Transcription Factor (Internal Marker) (AID 2282950); settings: HepG2 Attagene CIS-FACTORIAL M06 internal marker reporter; actives raise or lower the signal
# Summary of the method: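 Terse: HepG2, transient MRTU transfection (FuGene 6), 24 h dosing; total RNA, oligo(dT) RT, PCR, FAM label, HpaI cut, capillary electrophoresis; bidirectional fit vs DMSO baseline; background-control endpoint.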
# [19] = target: Bile acid receptor (Homo sapiens) (UniProt Q96RI1); test: ATG_IR1_CIS: Attagene CIS-FACTORIAL HepG2 Assay for human Nuclear Receptor Subfamily 1 Group H Member 4 (NR1H4), IR1 submotif (AID 2282946); settings: IR1 reporter transcription, actives raise or lower the signal
# Bile acid receptor (Homo sapiens), sequence (Q96RI1 whole entry, looked up): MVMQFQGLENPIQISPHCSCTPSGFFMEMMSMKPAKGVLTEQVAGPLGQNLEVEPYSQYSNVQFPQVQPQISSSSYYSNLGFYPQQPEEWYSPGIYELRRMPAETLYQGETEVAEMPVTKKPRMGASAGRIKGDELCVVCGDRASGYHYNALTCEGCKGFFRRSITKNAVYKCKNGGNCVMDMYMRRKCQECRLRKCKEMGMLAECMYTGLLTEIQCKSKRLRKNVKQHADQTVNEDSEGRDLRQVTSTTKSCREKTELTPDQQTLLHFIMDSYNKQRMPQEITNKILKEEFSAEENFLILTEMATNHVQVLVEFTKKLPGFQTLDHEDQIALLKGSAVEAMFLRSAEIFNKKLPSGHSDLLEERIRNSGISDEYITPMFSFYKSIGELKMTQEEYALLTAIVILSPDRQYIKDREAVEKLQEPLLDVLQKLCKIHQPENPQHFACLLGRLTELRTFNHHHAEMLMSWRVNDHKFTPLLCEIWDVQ
# Summary of the method: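 Readout: reporter transcript levels by RT-PCR with fluorescent capillary electrophoresis, from HepG2 cells transiently transfected with multiplexed cis-regulated reporters and dosed 24 h. Gain- or loss-of-signal fitted versus DMSO negative control.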
smiles,measurement,setting,value
CC/C=C\CCOC(=O)CC,outcome,[1],inactive
same,outcome,[2],inactive
same,outcome,[3],inactive
same,outcome,[4],inactive
same,outcome,[5],inactive
same,outcome,[6],inactive
same,outcome,[7],inactive
same,outcome,[8],inactive
same,outcome,[9],inactive
same,outcome,[10],inactive
same,outcome,[11],inactive
same,outcome,[12],inactive
same,outcome,[13],inactive
same,outcome,[14],inactive
same,outcome,[15],inactive
C=CCOC(=O)CCCCCC,outcome,[1],inactive
same,outcome,[2],inactive
same,outcome,[3],inactive
same,outcome,[4],inactive
same,outcome,[5],inactive
same,outcome,[6],inactive
same,outcome,[7],inactive
same,outcome,[9],inactive
same,outcome,[16],inactive
same,outcome,[10],inactive
same,outcome,[11],inactive
same,outcome,[12],inactive
same,outcome,[14],inactive
same,outcome,[17],inactive
c1ccc(CN(Cc2ccccc2)Cc2ccccc2)cc1,outcome,[1],inactive
same,outcome,[2],inactive
same,outcome,[3],inactive
same,outcome,[4],inactive
same,outcome,[5],inactive
same,outcome,[6],inactive
same,outcome,[7],inactive
same,outcome,[8],inactive
same,AC50,[9],100 µM (active)
same,outcome,[16],inactive
same,outcome,[10],inactive
same,outcome,[11],inactive
same,outcome,[18],inactive
same,outcome,[13],inactive
same,outcome,[14],inactive
same,outcome,[15],inactive
same,outcome,[17],inactive
Cc1cc(CCC(=O)OCCOCCOCCOC(=O)CCc2cc(C)c(O)c(C(C)(C)C)c2)cc(C(C)(C)C)c1O,outcome,[1],inactive
same,outcome,[2],inactive
same,outcome,[3],inactive
same,outcome,[4],inactive
same,outcome,[5],inactive
same,outcome,[6],inactive
same,outcome,[8],inactive
same,outcome,[9],inactive
same,outcome,[19],inactive
same,outcome,[16],inactive
same,outcome,[10],inactive
same,outcome,[11],inactive
same,outcome,[18],inactive
same,outcome,[13],inactive
same,outcome,[14],inactive
same,AC50,[15],26.6 µM (active)
same,AC50,[17],17.7 µM (active)
CCCCCCCCN1CCCC1=O,outcome,[1],inactive
same,outcome,[2],inactive
same,outcome,[3],inactive
same,outcome,[4],inactive
same,outcome,[5],inactive
same,outcome,[8],inactive
same,outcome,[9],inactive
same,outcome,[19],inactive
same,outcome,[16],inactive
same,outcome,[10],inactive
same,outcome,[11],inactive
same,AC50,[12],147 µM (active)
same,outcome,[13],inactive
same,outcome,[14],inactive
same,outcome,[15],inactive
same,outcome,[17],inactive
CCCCCC(C=O)=Cc1ccccc1,outcome,[1],inactive
same,outcome,[2],inactive
same,outcome,[3],inactive
same,outcome,[4],inactive
same,outcome,[5],inactive
same,outcome,[7],inactive
same,outcome,[8],inactive
same,outcome,[9],inactive
same,outcome,[19],inactive
same,outcome,[16],inactive
same,AC50,[10],160 µM (active)
same,outcome,[11],inactive
same,outcome,[18],inactive
same,outcome,[12],inactive
same,outcome,[13],inactive
same,AC50,[14],173 µM (active)
same,outcome,[15],inactive
same,outcome,[17],inactive
CCCCC(CC)(CO)CO,outcome,[1],inactive
same,outcome,[2],inactive
same,outcome,[3],inactive
same,outcome,[4],inactive
same,outcome,[5],inactive
same,outcome,[6],inactive
same,outcome,[8],inactive
same,outcome,[9],inactive
same,outcome,[19],inactive
same,outcome,[10],inactive
same,outcome,[11],inactive
same,outcome,[18],inactive
same,outcome,[12],inactive
same,outcome,[13],inactive
same,outcome,[14],inactive
same,outcome,[15],inactive
same,outcome,[17],inactive
OCCOCCN1CCN(C2=Nc3ccccc3Sc3ccccc32)CC1,outcome,[1],inactive
same,outcome,[2],inactive
same,outcome,[3],inactive
same,outcome,[4],inactive
same,outcome,[5],inactive
same,outcome,[7],inactive
same,outcome,[8],inactive
same,outcome,[9],inactive
same,outcome,[19],inactive
same,outcome,[11],inactive
same,outcome,[18],inactive
same,outcome,[12],inactive
same,outcome,[13],inactive
same,outcome,[14],inactive
same,AC50,[15],71.7 µM (active)
